Screens as filed in PubChem.
The list is not random: actives were taken first. Their share in the collection is about 2.2%.
IEC-6 tox-1 = cytotoxicity in IEC-6 intestinal epithelial cells, primary screen, cytotoxicity control for KLF5 inhibitor project, cell-based, luminescence; IEC-6 cytotoxicity, luminescence viability; inhibition, % at 5 µM; 290,000 compounds, 0.78% hits; in the data active means inhibition above about 22%;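 further: 0% = plate median of test compound wells and 100% = cytotoxic reference compound wells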
BaF3 tox = parental Ba/F3 cell viability inhibition, counter-screen for JAK2V617F inhibitor project, murine pro-B, CellTiter-Glo luminescence; 220,000 compounds, 1.1% hits; CellTiter-Glo ATP luminescence; AID 1486, 2009; inhibition, % at 5.6 µM;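 active means inhibition above a per-campaign cutoff, the mean inhibition of all tested compounds plus 3 SD, cut at about 27% in these data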;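 further: 0% = DMSO wells and 100% = JAK Inhibitor I control wells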
Ba/F3 V617F tox = reduced viability of JAK2V617F-dependent Ba/F3 cells, primary screen, JAK2V617F inhibitor project, cell-based, Ba/F3 EpoR-JAK2V617F, luminescence; AID 1446, 2008; ATP luminescence; inhibition, % at 5.6 µM; 220,000 compounds, 1.1% hits;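 active means inhibition above the campaign mean plus 3 SD over all tested compounds, cut at about 24% in these data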;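 further: cytokine-independent growth of Ba/F3 cells driven by EpoR plus mutant JAK2; 0% = DMSO-treated cells and 100% = JAK inhibitor I control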
aSyn 5UTR inh = MLPCN primary screen, SNCA 5' untranslated region; alpha-synuclein 5'UTR reporter, inhibitor activity; inhibition, % (tested at 7.5 µM); 300,000 compounds, 0.82% hits; in the data active means inhibition above about 60%;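 further: H4 neuroglioblastoma cells stably carrying SNCA 5'UTR luciferase fusion; 0% = DMSO wells and 100% = positive control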
APP transl inh = inhibitors of APP translation via 5'UTR reporter, primary screen, APP 5'UTR luciferase, SH-SY5Y cells. SH-SY5Y APP 5'UTR-luciferase reporter, luminescence. inhibition, % at 2 µM. 190,000 compounds, 0.82% hits;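 active means inhibition above a set limit, derived from the sample mean plus 3 SD, cut at about 45% in these data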
KLF5 inhibitor = KLF5 expression inhibitors, primary screen, DLD-1 cells, luminescence. DLD-1 KLF5 promoter-luciferase reporter. inhibition, % at 5 µM. 290,000 compounds, 0.23% hits. AID 1700, 2009;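 active means inhibition above a per-plate limit of that plate's mean compound inhibition plus 3 SD, cut at about 60% in these data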;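 further: 0% = DMSO wells and 100% = LY294002 at 200 µM; higher means less KLF5 promoter-driven luciferase light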
KLF5 confirm = KLF5 expression inhibitors, confirmation, DLD-1 cells, luminescence | inhibition, % at 4 µM | DLD-1 KLF5 promoter firefly luciferase reporter | shares compounds with KLF5 inhibitor | 610 compounds, 79% hits;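 active means inhibition above a set limit taken from the earlier primary screen, cut at about 63% in these data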;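 further: 0% = DMSO wells and 100% = LY294002 at 200 µM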
IEC-6 tox-2 = cytotoxicity in rat IEC-6 cells, cytotoxicity control for KLF5 inhibitor project, cell-based, luminescence, triplicate. AID 1905, 2009. 610 compounds, 56% hits. shares compounds with KLF5 inhibitor. IEC-6 rat intestinal cells, viability luminescence. inhibition, % at 4 µM; in the data active means inhibition above about 23%;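 further: cells exposed to compounds for 48 hours before viability read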
Starred values were filed as active, the others as inactive; · = no result given.

SMILES	IEC-6 tox-1	BaF3 tox	Ba/F3 V617F tox	aSyn 5UTR inh	APP transl inh	KLF5 inhibitor	KLF5 confirm	IEC-6 tox-2
O=C(Nc1cccc(C(=O)O)c1)Nc1ccc2c(c1)OCO2	1.9	·	·	99.4*	·	95.5*	89.0*	5.1
CCc1ccccc1Nc1ncnc2ccccc12	0.1	·	·	-7.2	·	-39.0	·	·
Clc1ccc(-n2nnnc2-c2ccccc2)cc1	5.8	3.1	4.3	·	4.5	-3.0	·	·
O=C(CSc1nnc2ccc(-c3ccncc3)nn12)c1cccs1	0.4	5.5	2.8	14.9	-14.3	62.6*	-14.8	-5.6
Cc1nn(-c2ccccc2)c(C)c1/C=N/NC(=O)c1cc(-c2cccs2)[nH]n1	71.7*	73.5*	71.0*	45.8	92.7*	82.3*	77.4*	68.6*
CN(C(=O)COC(=O)CN1C(=O)C2CC=CCC2C1=O)c1ccccc1 (stereo not given)	·	·	·	-6.2	·	·	·	·
CC1CCCN(C(=O)CSc2ncccn2)C1 (stereo not given)	-3.6	·	·	-12.0	·	-10.0	·	·
CCOc1cc(C(=O)Oc2cc(C)[nH]c(=O)c2[N+](=O)[O-])cc(OCC)c1OCC	8.6	·	·	2.1	·	1.8	·	·
CCCCN1CN(Cc2ccco2)CNC1=S	1.2	4.9	1.9	-1.5	15.1	-8.7	·	·
O=C(c1ccc2c(c1)OCO2)C1CCCN(Cc2ccc(OC(F)F)cc2)C1 (stereo not given)	0.6	·	·	-1.1	·	-25.4	·	·
CCCc1ccc(-c2ccc(/C=C/C(=O)O)cc2)nc1	7.8	-2.8	-3.0	114.5*	46.3*	78.9*	82.8*	-2.7
O=C(C[n+]1ccccc1)c1ccc(-c2ccccc2)cc1	-6.3	1.8	-0.2	-32.3	-10.2	-15.7	·	·
CC(C)Oc1ccc(C(=O)Nc2nc3ccccc3[nH]2)cc1	13.8	·	·	81.5*	·	87.0*	77.5*	5.5
CCOc1ccc(S(=O)(=O)NC(C)C(=O)NCc2ccc3c(c2)OCO3)cc1 (stereo not given)	-1.9	·	·	-15.9	·	5.5	·	·
COc1ccc(OC)c(C2=Nn3c(nnc3-c3cc(OC)c(OC)c(OC)c3)SC2)c1	1.1	7.9	3.4	27.7	2.9	-1.1	·	·
CCOc1ccc(NC(=O)c2ccccn2)cc1	6.6	11.9	6.3	104.3*	-116.1	79.0*	49.7	11.0
O=C(O)c1[nH]c2ccc([N+](=O)[O-])cc2c1-c1ccccc1	-0.8	0.6	-3.1	-8.9	·	4.8	·	·
CCCC(=O)NC(c1ccc(OC)cc1)c1ccc2cccnc2c1O (stereo not given)	37.9*	66.1*	54.1*	129.2*	81.6*	90.3*	96.2*	91.7*
CC1=CC(C)(C)N(S(=O)(=O)c2ccc(F)cc2)c2ccccc21	-5.8	2.2	-0.2	-15.8	18.4	-20.9	·	·
COc1cccc(NC(=O)Nc2cccc(C(=O)O)c2)c1	-4.0	0.8	-1.9	40.7	51.1*	75.5*	65.0*	-2.4
CCOC(=O)N1CCN(C(=O)c2oc3ccc(S(=O)(=O)N(CC)CC)cc3c2C)CC1	7.2	·	·	17.7	·	-3.3	·	·
O=C(O)c1cccc(COc2ccc3c(c2)CCC3)c1	0.5	-0.8	2.8	80.6*	·	97.6*	99.8*	0.2
COc1ccc(C(=O)N2CCC3(CC2)NCCc2[nH]cnc23)cc1OC	-3.2	·	·	-0.9	·	-11.4	·	·
CCc1ccc(C(=O)Nc2nc3ccccc3[nH]2)cc1	13.9	·	·	87.9*	·	84.3*	71.9*	6.5
Cc1noc(C)c1C(=O)OCC(=O)Nc1c(F)cccc1F	-0.3	3.6	-0.3	-2.4	-20.0	-10.9	·	·
SMILES	IEC-6 tox-1	BaF3 tox	Ba/F3 V617F tox	aSyn 5UTR inh	APP transl inh	KLF5 inhibitor	KLF5 confirm	IEC-6 tox-2
COc1cccc(NC(=O)N2CCC(NC(=O)c3ccco3)CC2)c1	5.8	·	·	4.6	·	4.4	·	·
Cc1ccc[n+](C(C)C(=O)c2ccc(Cl)cc2)c1 (stereo not given)	-11.9	·	·	-1.0	·	-14.1	·	·
Cc1ccc(C(=O)O/N=C(\N)c2ccccn2)c(Cl)c1	2.7	·	·	107.6*	·	96.0*	74.8*	8.5
COc1cc(OC)c2cc(C(=O)N/N=C/c3ccccc3O)[nH]c2c1	15.1	·	·	-31.0	·	83.8*	57.3	2.4
COc1cc(C(=O)N/N=C(\C)Cc2ccccc2)cc(OC)c1OC	83.6*	80.4*	86.2*	34.1	94.3*	75.9*	-13.2	0.2
O=C(CSCC(=O)Nc1ccccc1)N/N=C/c1c(O)ccc2ccccc12	-1.6	2.6	1.8	76.3*	65.9*	67.5*	78.7*	-0.4
COc1ccc(Cn2c(-c3ccc(OC)cc3)nc3ccccc32)cc1	-0.6	5.8	3.6	-2.6	0.7	-15.5	·	·
Cc1csc(NC(=O)c2cc3c(s2)CCCCC3)n1	0.1	2.5	-3.3	91.9*	-128.6	72.3*	51.9	-1.0
COc1cccc(CN2C(=O)C(C)N(C(=O)c3ccccc3)c3ccccc32)c1 (stereo not given)	4.3	·	·	2.4	·	-1.2	·	·
CCN(CC)CCn1nc2c3c(cccc3c1=O)-c1ccccc1-2	86.7*	100.3*	102.0*	26.3	67.7*	72.3*	9.3	75.3*
O=C(Nc1nnc(-c2ccc(F)cc2)o1)c1cccc([N+](=O)[O-])c1	98.4*	10.2	0.7	56.0	-20.2	71.8*	27.0	17.2
O=C(NCCc1ccccc1)c1ccc2c(c1)OCO2	1.7	·	·	90.9*	·	62.7*	39.1	6.0
COCC1CCN(C(=O)C2CCC(=O)N(Cc3cccc(F)c3)C2)CC1 (stereo not given)	-2.9	·	·	-5.6	·	-27.2	·	·
CCOc1ccc(NC(=O)Nc2cccc(C(=O)O)c2)cc1	-0.8	8.6	6.0	107.7*	70.4*	94.3*	101.2*	15.8
COc1cc(C2C(C#N)=C(C)NC3=C2C(=O)c2ccccc23)cc(OC)c1OC (stereo not given)	93.7*	73.6*	88.5*	·	4.2	77.6*	42.9	44.7*
CCOc1ccc(Nc2nc(N)c3ccccc3n2)cc1	20.1	·	·	102.3*	·	81.3*	55.6	10.1
Oc1ccc(/C=C/c2ccc3ccccc3n2)cc1	25.7*	38.9*	67.8*	89.7*	-55.1	78.3*	50.6	15.4
COc1ccc(Cl)cc1C(=O)Nc1nc2ccccc2[nH]1	20.0	·	·	89.1*	·	79.8*	70.3*	13.6
COc1cc2c(cc1OC)C(C)N(C(=O)c1ccc(Cl)c(S(=O)(=O)N3CCCCC3)c1)CC2 (stereo not given)	1.4	·	·	11.3	·	2.7	·	·
Cn1c(-c2ccc(F)cc2)cnc1NCc1cccc(F)c1	10.8	-2.3	-1.5	-22.6	-15.3	-20.1	·	·
